In all, about 360,000 compounds went through this assay and about 16,000 (4.4%) were called active. Roughly 9% stayed inconclusive and do not appear here. Calls come from the whole dose curve; as a rule, active = well fitted inhibition curve with a large enough effect; inconclusive = small, poorly fitted or top-dose-only effect; inactive = no such curve, though single readings can be large or run the other way. Many of the other results were omitted from the sample, so actives are more common in it than they were.
Biological target: Bromodomain adjacent to zinc finger domain protein 2B (Homo sapiens) (UniProt Q9UIF8)
Assay: qHTS Assay for Inhibitors of BAZ2B; note: nearly all actives have a fitted effect of over 60% in size
Conditions: AlphaScreen BAZ2B-H3K14Ac peptide displacement; series mostly up to 114 µM; activity change, negative = inhibition: at the top concentration
From the text: BAZ2B (bromodomain adjacent to zinc finger domain, 2B) belongs to a family of ubiquitously expressed bromodomain containing proteins, which biological function has not yet been elucidated. […] The interaction of BAZ2B with ISWI mediated by the BAZ1 motif has recently been described. […] The protocol is based on the AlphaScreen (PerkinElmer) displacement assay developed by NCGC [5], but uses the peptide ligand Biot-H3K14Ac, a high affinity binding partner for BAZ2B, in an AlphaScreen format. Although AlphaScreen has significant advantages with its utility in a variety of epigenetic target assays, the primary screening data provided in this deposition should be used with caution due to the prevalence of screening artifacts. The top compound concentration tested was 110uM in this assay, which increases number of actives and potential artifacts. An AlphaScreen counterscreen is highly recommended to be run against any putative actives to eliminate non-specific artifacts. Alternatively, one can use other AlphaScreen assays in PubChem to filter out promiscuous hits. Eberharter, A. et al. ACF1 improves the effectiveness of nucleosome mobilization by ISWI through PHD-histone contacts. The EMBO journal 23, 4029-4039. 2004. PMID: 15457208 [2] Jones, M.H. et al. A novel family of bromodomain genes. Genomics 63, 40-45. 2000. PMID: 10662543 [3] Yasgar, et al. Compound Management for Quantitative High-Throughput Screening. JALA. 2008 Apr;13(2):79-89. PMID: 18496600 [4] Inglese, et al. Quantitative high-throughput screening: a titration-based approach that efficiently identifies biological activities in large chemical libraries. Proc Natl Acad Sci. 1;103(31):11473-8. 2006. PMID: 16864780 [5] Quinn et al. A chemiluminescence-based method for identification of histone lysine methyltransferase inhibitors. Mol Biosyst 6(5): 782-8. 2010. PMID: 20567762 [6] Baell,Holloway. New substructure filters for removal of pan assay interference compounds (PAINS) from screening libraries and for their exclusion in bioassays. J Med Chem. 53(7):2719-40. 2010. PMID: 20131845 NIH Molecular Libraries Probe Production Network [MLPCN] NIH Chemical Genomics Center [NCGC] Structural Genomics Consortium (SGC) NIH Grant: 5U54 MH084681-02
To each well of a 1,536w plate, 2ul of BAZ2B protein (final 50nM) and 1ul biotinylated histone peptide acetylated at Lys14 [b-H3(5-23)K14Ac] (final 50nM) were added in 1x PBS buffer, pH 7.4, containing 0.01% Tween-20, using a nanoliter dispenser. Formation of a protein-peptide complex proceeded at room temperature for 30 min. A Kalypsys pin-tool was employed to transfer 23 nL of library compound solution in DMSO to each well. Following a 30 min incubation of the protein-peptide complex with compounds at room temperature, a mixture of 40 ug/mL each streptavidin-coated donor and nickel chelate acceptor AlphaScreen beads (final 10 ug/mL) were added in a 1ul dispense for a final volume of 4ul. A brief centrifugation followed (1000rpm, 1 min) and were then incubated protected from the light for 20 min at room temperature. Plates were read on an EnVision multilabel plate reader using the 1,536 plate HTS AlphaScreen aperture (excitation time 80 ms, measurement time 240 ms).
% is set by controls: 0 for no effect and ±100 for the full control effect; potency is the fitted concentration of half-maximal effect.

Chain of Bromodomain adjacent to zinc finger domain protein 2B (Homo sapiens) (Q9UIF8 whole entry, looked up, the tested form may be a part): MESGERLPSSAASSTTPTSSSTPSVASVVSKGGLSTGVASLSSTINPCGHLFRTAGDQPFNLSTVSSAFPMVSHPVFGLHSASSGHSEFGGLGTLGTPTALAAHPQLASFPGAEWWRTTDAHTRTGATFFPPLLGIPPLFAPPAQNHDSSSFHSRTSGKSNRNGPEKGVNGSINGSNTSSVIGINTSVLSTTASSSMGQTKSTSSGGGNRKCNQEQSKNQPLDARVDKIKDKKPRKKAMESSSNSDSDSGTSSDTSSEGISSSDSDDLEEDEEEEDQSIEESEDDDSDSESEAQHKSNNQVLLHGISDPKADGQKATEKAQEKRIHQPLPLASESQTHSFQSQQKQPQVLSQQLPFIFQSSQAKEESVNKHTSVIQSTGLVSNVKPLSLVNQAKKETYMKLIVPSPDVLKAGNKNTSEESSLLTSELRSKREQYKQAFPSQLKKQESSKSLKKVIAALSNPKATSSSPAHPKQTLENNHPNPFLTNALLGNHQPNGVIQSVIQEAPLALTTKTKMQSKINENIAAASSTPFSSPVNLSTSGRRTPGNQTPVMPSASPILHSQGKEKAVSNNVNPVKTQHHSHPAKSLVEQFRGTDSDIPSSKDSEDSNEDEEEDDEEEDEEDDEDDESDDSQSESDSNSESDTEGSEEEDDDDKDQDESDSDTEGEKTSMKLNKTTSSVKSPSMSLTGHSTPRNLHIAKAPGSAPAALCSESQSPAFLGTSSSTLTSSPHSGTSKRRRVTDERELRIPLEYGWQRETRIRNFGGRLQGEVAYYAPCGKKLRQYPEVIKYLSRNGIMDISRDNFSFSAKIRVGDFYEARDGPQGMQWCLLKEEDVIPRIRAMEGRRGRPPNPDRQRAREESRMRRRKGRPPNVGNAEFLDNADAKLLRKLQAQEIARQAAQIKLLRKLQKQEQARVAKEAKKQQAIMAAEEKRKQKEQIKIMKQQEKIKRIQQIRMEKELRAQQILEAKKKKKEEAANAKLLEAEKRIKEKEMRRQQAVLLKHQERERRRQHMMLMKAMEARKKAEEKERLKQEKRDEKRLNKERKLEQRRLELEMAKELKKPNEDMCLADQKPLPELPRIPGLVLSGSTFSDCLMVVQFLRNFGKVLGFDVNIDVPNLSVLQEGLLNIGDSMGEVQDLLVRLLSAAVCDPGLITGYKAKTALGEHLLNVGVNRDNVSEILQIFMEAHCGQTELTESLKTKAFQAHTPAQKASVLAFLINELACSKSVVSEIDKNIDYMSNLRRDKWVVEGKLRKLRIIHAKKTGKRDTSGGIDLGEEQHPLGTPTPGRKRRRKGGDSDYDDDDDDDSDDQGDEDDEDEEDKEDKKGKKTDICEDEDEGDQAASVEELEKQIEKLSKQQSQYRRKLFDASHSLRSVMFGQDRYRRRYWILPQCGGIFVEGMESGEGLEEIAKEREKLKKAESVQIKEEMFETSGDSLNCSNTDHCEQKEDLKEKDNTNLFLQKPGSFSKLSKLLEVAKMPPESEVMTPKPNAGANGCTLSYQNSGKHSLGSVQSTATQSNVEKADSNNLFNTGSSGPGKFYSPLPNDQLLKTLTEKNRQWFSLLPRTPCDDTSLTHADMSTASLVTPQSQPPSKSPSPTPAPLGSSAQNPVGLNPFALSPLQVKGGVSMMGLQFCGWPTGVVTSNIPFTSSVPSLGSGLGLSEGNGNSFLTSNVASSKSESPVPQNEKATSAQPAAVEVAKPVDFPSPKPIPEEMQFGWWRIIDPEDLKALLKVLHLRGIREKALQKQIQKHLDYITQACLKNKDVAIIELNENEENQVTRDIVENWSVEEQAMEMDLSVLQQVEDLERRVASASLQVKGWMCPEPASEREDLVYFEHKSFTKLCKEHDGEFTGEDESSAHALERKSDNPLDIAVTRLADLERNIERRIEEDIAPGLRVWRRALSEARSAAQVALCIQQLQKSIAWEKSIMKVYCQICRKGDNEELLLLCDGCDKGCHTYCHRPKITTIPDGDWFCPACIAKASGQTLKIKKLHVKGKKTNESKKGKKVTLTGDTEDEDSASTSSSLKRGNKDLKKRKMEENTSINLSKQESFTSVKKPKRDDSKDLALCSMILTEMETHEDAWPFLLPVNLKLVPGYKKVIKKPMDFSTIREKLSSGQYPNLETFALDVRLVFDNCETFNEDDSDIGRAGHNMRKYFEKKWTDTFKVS

Structure (SMILES)	activity change, negative = inhibition	Potency
Cc1cc2c(cc3c(SCc4nc(-c5ccccc5)oc4C)nnc(C)n32)o1	-15.2% (inactive)	
CC(=O)N1c2ccc(S(=O)(=O)N3CCCCCC3)cc2CC1C(=O)NCc1ccccc1C (centres undefined)	-10.3% (inactive)	
c1ccc(C2=Nc3cccc4cccc(c34)N2)cc1	-31.3% (inactive)	
CN(C(=O)CSc1nc2ccccc2n1Cc1ccccc1C#N)c1ccccc1	-36.5% (inactive)	
O=C(NCCCO)C(=O)Nc1c2c(nn1-c1ccccc1)CSC2	7.43% (inactive)	
Cc1nn(C(C)C(=O)NCCc2ccccc2)c(=O)c2c1sc1ccccc12 (centres undefined)	-8.46% (inactive)	
CCOC(=O)N1CCN(C(=O)C(C)NC(=O)c2ccco2)CC1 (centres undefined)	-1.89% (inactive)	
CSc1ccccc1-c1nnc(NC(=O)c2ccc3c(c2)OCCO3)o1	-2.66% (inactive)	
Cc1c(NC(=O)C(C)(C)C)cccc1-c1nc2ccccc2s1	-1.23% (inactive)	
OCCN1CCN(C(=S)c2ccc(-c3ccccc3)cc2)CC1	-7.79% (inactive)	
Cc1ccc(SCC(=O)Nc2ccc3oc(-c4ccccc4C)nc3c2)cc1	3.57% (inactive)	
COc1ccc2ccccc2c1CNc1nnnn1C	-10.5% (inactive)	
Cc1ccc2nc(-c3ccc(Br)cc3)cn2c1	-16% (inactive)	
Cc1cccc(N2CCN(C3=C(c4ccccc4)C(=O)c4ccccc43)CC2)c1C		2.24 µM (active)
CCc1c(C)nc(N2CCN(Cc3ccccc3)CC2)[nH]c1=O	0.116% (inactive)	
Cc1nnc(N/N=C/c2ccccn2)[nH]c1=O		39.8 µM (active)
COc1ccccc1Cc1nc2ccccc2nc1SCC(=O)N1CCCc2ccccc21	-3.57% (inactive)	
O=C1N/C(=C/c2cccs2)C(=O)N1Cc1ccc(F)cc1	-14.6% (inactive)	
COc1cc(CNC(=O)c2cc3n(n2)CCCN(Cc2cccc(F)c2)C3=O)cc(OC)c1OC	-4.51% (inactive)	
COc1cc2cc(C(=O)N/N=C/c3cccc(OC)c3OC)[nH]c2cc1OC	-4.94% (inactive)	
Cc1ccc(C)c(Cn2c(CCCNC(=O)C3CCCCC3)nc3ccccc32)c1	-25.4% (inactive)	
O=C(CCN1CCN(c2ccccc2)CC1)NNC(=S)Nc1ccccc1	-17.5% (inactive)	

Structure (SMILES)	activity change, negative = inhibition	Potency
COc1cc(NC(=O)c2nc3ccccc3nc2C)cc(OC)c1OC	-17.8% (inactive)	
Cc1ccc2cccc(NC(=O)c3cccc4ccccc34)c2n1	31.4% (inactive)	
CCCC(=O)Nc1ccc2oc(-c3ccc(O)c(Br)c3)nc2c1	2.4% (inactive)	
COc1ccc(OC)c(NC(=O)C2CCCN(S(=O)(=O)c3ccc4c(c3)CCCC(=O)N4)C2)c1 (centres undefined)	-0.384% [at 57.1 µM] (inactive)	
Oc1c(CN2CCCC2)cc(COCc2ccccc2)c2cccnc12		17.8 µM (active)
COc1ccc(C)cc1Nc1nc(C)nc2c1oc1ccccc12	-23.2% (inactive)	
O=C(Cn1c(=O)nc(-c2ccccc2)c2cc(Cl)ccc21)NCc1ccc(Cl)cc1	-12.4% (inactive)	
CCOc1cc(/C=N/NC(=O)CN2CCCCC2)ccc1O		56.2 µM (active)
Cc1cccc(N=Nc2c(O)[nH]c3ccc(F)cc23)c1	-13.2% (inactive)	
COc1ccc(-c2nnc3n2CCCCC3)cc1	0.531% (inactive)	
CSc1cccc(NC(=O)CN2C(=O)CCc3cc(S(=O)(=O)N4CCCCC4)ccc32)c1	-3.68% (inactive)	
Cc1nn(C)c2c1c(C(F)(F)F)cc(=O)n2C(C)C(=O)NCc1ccc(Cl)cc1 (centres undefined)	-3.38% (inactive)	
Cc1ccc(OCCSc2nc(C)c(Cc3ccccc3)c(=O)[nH]2)cc1	-2.49% (inactive)	
Cc1cccc(NC(=S)NCCc2ccc(Cl)cc2)c1C	-6.6% (inactive)	
C=CCCC(=O)Nc1nc(C)c(-c2csc(Nc3ccc(Cl)cc3)n2)s1		44.7 µM (active)
CCOC(=O)c1c(S(=O)(=O)N2CCCC(C(=O)NCc3ccc(F)cc3)C2)c(C)n(CC)c1C (centres undefined)	-11.7% (inactive)	
CC1CC(c2ccccc2)n2nc(NC(=O)c3cccs3)nc2N1 (centres undefined)		79.4 µM (active)
CC(=O)Nc1nc(C)c(-c2csc(Nc3ccc(S(N)(=O)=O)cc3)n2)s1	-12.2% (inactive)	
CN(c1cccc(NC(=O)Nc2ccc(Cl)cc2)c1)S(C)(=O)=O	9.77% [at 57.1 µM] (inactive)	
COc1cccc(C2Nc3cccc4cccc(c34)N2)c1		35.5 µM (active)
O=C(CSc1nc(Nc2ccc(F)c(F)c2)c2ccccc2n1)c1ccc(Cl)cc1	-11.1% (inactive)	
COc1ccc(Cl)cc1NC(=O)CSc1nc(=O)[nH]c2c1CCCC2	-6.06% (inactive)	

Structure (SMILES)	activity change, negative = inhibition	Potency
Cc1ccc(-c2cn3c(n2)sc2cc(C(=O)NCCCc4ccccc4)ccc23)cc1	-0.904% (inactive)	
Cc1cccc(NC(=O)c2ccc3nc(C(C)C)oc3c2)c1C	27.1% (inactive)	
CCOCCCNCc1cc(Br)ccc1OCC	-14.7% (inactive)	
COc1cccc(N2CCN(S(=O)(=O)c3cc(Br)cc4c3N(C(=O)C3CC3)CC4)CC2)c1	-3.33% (inactive)	
O=C(NCCNc1ccccc1[N+](=O)[O-])c1ccccc1F	8.95% [at 0.457 µM] (inactive)	
N#C/C(=C(\O)CCl)c1nnc2n1CCCCC2		79.4 µM (active)
Fc1ccccc1Oc1ncnc2c1oc1ccccc12	6.13% (inactive)	
COc1ccccc1Nc1c2c(nc3ccc(NC(=O)/C=C/c4cc(OC)c(OC)c(OC)c4)cc13)CCCC2		11.2 µM (active)
O=C(N/N=C/c1ccco1)c1ccc(C(=O)N/N=C/c2ccco2)o1		56.2 µM (active)
CCc1nn(CC(=O)Nc2cc(C)cc(C)c2)c(=O)c2cc3sccc3n12	-3.37% (inactive)	
Cc1c(C)n(Cc2ccc(Cl)cc2)c2ccc(C(=O)NCCCN3CCOCC3)cc12		39.8 µM (active)
Cc1cc(/C=C2/SC(=O)N(CC(=O)OC(C)C)C2=O)c(C)n1C	-4.3% (inactive)	
Cc1cccn2c(=O)c(C=O)c(Nc3ccc(S(N)(=O)=O)cc3)nc12	6.46% (inactive)	
Cc1ccc(C(=O)Nc2nnc(C3=COCCO3)o2)cc1C		50.1 µM (active)
Cc1c(-c2nsc(NC(=O)c3cccc(Cl)c3)n2)nnn1-c1ccccc1C(F)(F)F	-1.61% (inactive)	
CCn1c(C(=O)Nc2cc(Cl)ccc2C)cc2sc(Cl)cc21	-0.183% (inactive)	
COc1ccc(N2CCN(c3cc(C)nc4nncn34)CC2)cc1	-3.48% (inactive)	
COc1ccccc1CN1CCN(C(c2ccccc2)c2ccccc2)CC1		79.4 µM (active)
Cc1cccc(NC(=O)Cn2cc(S(=O)(=O)Cc3ccccc3Cl)c3ccccc32)c1	-9.86% (inactive)	
Cc1ccc(CNC(=O)CSC2=Nc3ccccc3C3=NC(C)C(=O)N23)cc1 (centres undefined)	-9.55% (inactive)	
